Here are results for 69 compounds from PubChem BioAssay AID1347420 (Sanford-Burnham Center for Chemical Genomics, 2020).

The whole screen tested about 1,300 compounds, of which about 980 (75%) were called active. About 4% were inconclusive and are not listed. This is one part of the list.

For orientation: inhibition means the relative decrease from the control value, in per cent.

The target of this assay is Sulfhydryl oxidase 1 (Homo sapiens) (UniProt O00391). Put plainly: QSOX1 enzyme inhibitors, primary screen, biochemical, HyperBlu H2O2 luminescence, HTS (AID 1347420). Further: values above 100% were filed as inconclusive. The settings on record: recombinant QSOX1, HyperBlu H2O2 luminescence; at 12.5 µM; hits give high values; active = any value above zero.
Sequence of Sulfhydryl oxidase 1 (Homo sapiens) (O00391 whole entry, looked up): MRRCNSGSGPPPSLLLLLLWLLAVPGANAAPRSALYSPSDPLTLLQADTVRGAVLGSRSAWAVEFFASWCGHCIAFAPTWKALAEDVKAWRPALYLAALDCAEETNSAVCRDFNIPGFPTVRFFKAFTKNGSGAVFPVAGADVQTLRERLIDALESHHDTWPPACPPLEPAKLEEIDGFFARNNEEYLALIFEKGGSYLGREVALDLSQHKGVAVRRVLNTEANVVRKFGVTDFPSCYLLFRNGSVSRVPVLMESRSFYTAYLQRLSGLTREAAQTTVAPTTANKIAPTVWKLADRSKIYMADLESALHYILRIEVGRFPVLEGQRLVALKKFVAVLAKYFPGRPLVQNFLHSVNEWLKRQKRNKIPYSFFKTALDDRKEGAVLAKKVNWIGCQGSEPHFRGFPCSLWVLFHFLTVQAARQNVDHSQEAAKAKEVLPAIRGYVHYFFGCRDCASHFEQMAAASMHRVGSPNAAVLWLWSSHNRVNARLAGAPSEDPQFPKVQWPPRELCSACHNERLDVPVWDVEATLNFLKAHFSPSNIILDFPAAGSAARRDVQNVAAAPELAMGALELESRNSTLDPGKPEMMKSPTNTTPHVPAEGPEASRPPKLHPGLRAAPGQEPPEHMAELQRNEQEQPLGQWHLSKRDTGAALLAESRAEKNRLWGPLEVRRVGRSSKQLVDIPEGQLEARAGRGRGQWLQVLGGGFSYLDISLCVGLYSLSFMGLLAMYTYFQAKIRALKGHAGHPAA
In the case of `O=C(c1cc(O)c(O)c([N+](=O)[O-])c1)c1ccccc1F`, the inhibition is 83.5% (active).

Consider `O=C(c1ccc2c(c1)OCCO2)N1CCCCC1`, for which the inhibition was 5.6% (active).

For the compound `COCc1nc2c([nH]1)c(=O)n(C)c(=O)n2CC(C)C`, the inhibition was 3% (active). As for `CCCNCC(O)COc1ccccc1C(=O)CCc1ccccc1` (centres undefined), the inhibition is 9.1% (active). On to `CC(C)C(=O)c1c(C(C)C)nn2ccccc12`, for which the inhibition was 12.7% (active). As to `CN1CCN(CCCN2c3ccccc3Sc3ccc(C(F)(F)F)cc32)CC1`, the inhibition was 97% (active). For `CC[C@H]1CN2CCc3cc(OC)c(OC)cc3[C@@H]2C[C@@H]1C[C@H]1NCCc2cc(OC)c(OC)cc21`, the inhibition is 13% (active). The same measure for `CN(C)c1cc2c(Nc3ccc4c(cnn4Cc4ccccc4)c3)ncnc2cn1`: 15.4% (active); for `COC(=O)C1=CO[C@@H](O)[C@@H]2C(CO)=CC[C@H]12`: 16.3% (active); for `CC(C(=O)O)c1ccc(CC2CCCC2=O)cc1` (centres undefined): 13.5% (active). With `CCCOc1ccccc1-c1nc2n[nH]nc2c(=O)[nH]1`, the inhibition was 15.8% (active). Turning to `Cc1ccccc1/C=C/C1=NCCN1`, the inhibition was -1.6% (inactive). The result for `NCCCCN` reads 14.6% (active); that for `CCCCCCCCCC(=O)NC(CN1CCOCC1)[C@H](O)c1ccccc1` (some centres undefined), -17.8% (inactive); that for `Nc1ncnc2c1nc(Br)n2C1OC2COP(=O)(O)O[C@@H]2C1O` (some centres undefined), 4.7% (active). The result for `CCCCS(=N)(=O)CCC(N)C(=O)O` (centres undefined) reads -11.1% (inactive); that for `CS(=O)(=O)Nc1ccc([N+](=O)[O-])cc1Oc1ccccc1`, 97.4% (active).

On to `CN1C2CCC1CC(OC(c1ccccc1)c1ccccc1)C2` (centres undefined), for which the inhibition was 7.5% (active). Consider `C#CCCN`, for which the inhibition is 25.9% (active). The same measure for `O=c1[nH]c2cc([N+](=O)[O-])c([N+](=O)[O-])cc2[nH]c1=O`: 87% (active); for `CC(C)(C)c1ccc(/C=C/C(=O)Nc2ccc3c(c2)OCCO3)cc1`: 17.7% (active). The result for `Clc1ccc(Cn2c(CN3CCCC3)nc3ccccc32)cc1` reads -2.3% (inactive); that for `Cn1ccc2cc3c(cc21)CCN3C(=O)Nc1cccnc1`, -4.6% (inactive); that for `COc1ccccc1N1CCN(CCN(C(=O)c2ccc(F)cc2)c2ccccn2)CC1`, 27.6% (active). The same measure for `Nc1c2c(nc3ccccc13)CCCC2`: 20.5% (active); for `CC(=O)N[C@H]1[C@H]([C@H](O)[C@H](O)CO)OC(C(=O)O)=C[C@@H]1O`: 18.1% (active); for `CNC1(C)C2CCC(C2)C1(C)C` (centres undefined): -4.4% (inactive). With `Cc1cccc(C)c1OCC(C)N` (centres undefined), the inhibition is -6% (inactive). The same measure for `N[C@H](C(=O)O)[C@H](Cc1ccccc1)C(=O)O`: 4.3% (active). The result for `O=C(O)CCC(C(=O)O)N1C(=O)c2ccccc2C1=O` (centres undefined) reads -7.5% (inactive); that for `Oc1ccc(-c2nc(-c3ccc(F)cc3)c(-c3ccncc3)[nH]2)cc1`, 97% (active). In the case of `S=C(S)N1CCCC1`, the inhibition is 86.2% (active). With `CN(C)CCCN1c2ccccc2CCc2ccccc21`, the inhibition is 31.8% (active). Regarding `CC(C(=O)O)c1cccc(C(=O)c2ccccc2)c1` (centres undefined), the inhibition was 8.2% (active). On to `Oc1ccc(/C=C/c2cc(O)cc(O)c2)cc1`, for which the inhibition was 78% (active). With `CCCCC1C(=O)N(c2ccccc2)N(c2ccccc2)C1=O`, the inhibition is 11.8% (active). Regarding `NC(CO)C(=O)NNCc1ccc(O)c(O)c1O` (centres undefined), the inhibition is 24.2% (active). On to `O=C(O)C1=CCCN(CCON=C(c2ccccc2)c2ccccc2)C1`, for which the inhibition is -7.5% (inactive).

With `COc1ccc2cc([C@H](C)C(=O)O)ccc2c1`, the inhibition was -13.9% (inactive). The result for `Nc1ccn([C@H]2CC[C@@H](CO)O2)c(=O)n1` reads 9.9% (active). The same measure for `NS(=O)(=O)c1cc2c(cc1Cl)NC(C1CC3C=CC1C3)NS2(=O)=O` (centres undefined): 44.4% (active).

On to `C=C[C@H]1CN2CC[C@@H]1C[C@H]2[C@@H](O)c1ccnc2ccc(OC)cc12`, for which the inhibition is -2.4% (inactive).

Take `NC(N)=Nc1nc(CSCC/C(N)=N/S(N)(=O)=O)cs1`: the inhibition was 19.1% (active). The result for `O=C1C2C=CC=CC2=NC(=S)N1CCN1CCC(=C(c2ccc(F)cc2)c2ccc(F)cc2)CC1` (centres undefined) reads 4.1% (active); that for `O=C1CCc2cc(OCCCCc3nnnn3C3CCCCC3)ccc2N1`, 11.5% (active); that for `O=[N+]([O-])c1ccc2c(c1)S(=O)(=O)C=C2`, 39.1% (active). The same measure for `Oc1ccc(/C=C/c2ccc(/C=C/c3ccc(O)cc3)c(Br)c2)cc1`: -1.9% (inactive); for `O=c1[nH]c(=O)n([C@H]2C[C@H](O)[C@@H](CO)O2)cc1/C=C/Br`: 11.6% (active).

Turning to `CC(COc1ccccc1)N(CCCl)Cc1ccccc1` (centres undefined), the inhibition was -3.7% (inactive). The same measure for `Cc1ccc(=O)n(-c2ccccc2)c1`: 2.4% (active); for `CC(/C=C/c1cccc(Oc2ccc(F)cc2)c1)N(O)C(N)=O` (centres undefined): 17.2% (active); for `CCN(CC)CC#CCOC(=O)C(O)(c1ccccc1)C1CCCCC1` (centres undefined): 8.3% (active). The result for `Cc1scc2c1N(C(=O)CN1CCN(C)CC1)c1ccccc1NC2=O` reads 1.1% (active). Take `N[C@@H](CCCC(=O)O)C(=O)O`: the inhibition was 16.9% (active). For the compound `Cc1ccc2nc(CN(CCN(Cc3nc4ccc(C)cc4[nH]3)Cc3nc4ccc(C)cc4[nH]3)Cc3nc4ccc(C)cc4[nH]3)[nH]c2c1`, the inhibition was -0.7% (inactive). The same measure for `Oc1ccccc1O`: 62.9% (active). The same measure for `CCCCCCCCCCCCCCCCCCOC[C@H](COP(=O)([O-])OCC[N+](C)(C)C)OC`: -5.6% (inactive); for `Cc1ccccc1C(OCCN(C)C)c1ccccc1` (centres undefined): 2.5% (active); for `COc1cc2nc(N(C)CCCNC(=O)C3CCCO3)nc(N)c2cc1OC` (centres undefined): 0.2% (active). With `CCN(CC)CCNC(=O)c1ccc(NS(C)(=O)=O)cc1`, the inhibition was 9.7% (active). The same measure for `CCC(NC(C)C)C(O)c1ccc(O)c(O)c1` (centres undefined): 38.5% (active); for `COc1cccc(OC)c1OCCNCC1CSc2ccccc2O1` (centres undefined): -4.6% (inactive). The result for `N=c1ccn2c(n1)OC1C(O)[C@@H](CO)O[C@H]12` (some centres undefined) reads 6.1% (active); that for `CC(C)OC(=O)C(C)(C)Oc1ccc(C(=O)c2ccc(Cl)cc2)cc1`, 1.9% (active). Turning to `CCCCS(=N)(=O)CC[C@H](N)C(=O)O` (some centres undefined), the inhibition was -12.9% (inactive). Regarding `C[C@H](Cc1ccccc1)Nc1ncnc2c1ncn2[C@@H]1O[C@H](CO)[C@H](O)C1O` (some centres undefined), the inhibition was -5.3% (inactive). The result for `CNCCCC1c2ccccc2C=Cc2ccccc21` reads 3.6% (active). As to `CC(N)(C(=O)O)c1ccc(C(=O)O)cc1` (centres undefined), the inhibition is 10.5% (active). Regarding `CCN(CC)CCNC(=O)c1ccc(N)cc1`, the inhibition was 7.8% (active).
